Assay results from the supplement of paper PMC7411054.

Experiments:
Conditions in all cases: treatment time: 24 h
WPMY1-GM130-SQSTM1 [1] = assay: lowest phenotypically active concentration; higher = less potent
How it was run: (§1)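 The reporter lines, fifteen in total and built by gene editing in A549, HepG2 and WPMY1 cells, used BFP for segmentation alongside GFP and RFP/FusionRed markers. Each was treated at 0.3, 1, 3 or 9 µM for 24 h in four wells and then imaged live, with live-cell features normalised to solvent control wells. Deviation meant ≥3 of 4 wells beyond the 95th percentile of control Euclidean distances; reproducibility meant a median replicate Pearson correlation above the 95th percentile of non-replicates. Only conditions meeting both were scored as phenotypically active.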

A549-ACTB-RAB5A = assay: phenotypically active (imaging signature differs from DMSO and reproducible) at any of 0.3-9 uM (binary (1 = active, 0 = inactive)); higher = active
How it was run: as §1

A549-CANX-COX4 = assay: as above
How it was run: as §1

A549-GM130-SQSTM1 = assay: as above
How it was run: as §1

A549-TP53BP1-CLTA = assay: as above
How it was run: as §1

A549-TUBA1B-RELA = assay: as above
How it was run: as §1

HepG2-ACTB-RAB5A = assay: as above
How it was run: as §1

HepG2-CANX-COX4 = assay: as above
How it was run: as §1

HepG2-GM130-SQSTM1 [2] = assay: as above
How it was run: as §1

HepG2-TP53BP1-CLTA = assay: as above
How it was run: as §1

HepG2-TUBA1B-RELA [3] = assay: as above
How it was run: as §1

WPMY1-ACTB-RAB5A [4] = assay: as above
How it was run: as §1

WPMY1-CANX-COX4 = assay: as above
How it was run: as §1

WPMY1-GM130-SQSTM1 [5] = assay: as above
How it was run: as §1

WPMY1-TP53BP1-CLTA = assay: as above
How it was run: as §1

WPMY1-TUBA1B-RELA = assay: as above
How it was run: as §1

HepG2-TUBA1B-RELA [6] = assay: lowest phenotypically active concentration; higher = less potent
How it was run: as §1

HepG2-GM130-SQSTM1 [7] = assay: as above
How it was run: as §1

WPMY1-ACTB-RAB5A [8] = assay: as above
How it was run: as §1

| SMILES | lowest phenotypically active concentration (WPMY1-GM130-SQSTM1 [1]) [µM] | phenotypically active (A549-ACTB-RAB5A) | phenotypically active (A549-CANX-COX4) | phenotypically active (A549-GM130-SQSTM1) | phenotypically active (A549-TP53BP1-CLTA) | phenotypically active (A549-TUBA1B-RELA) | phenotypically active (HepG2-ACTB-RAB5A) | phenotypically active (HepG2-CANX-COX4) | phenotypically active (HepG2-GM130-SQSTM1 [2]) | phenotypically active (HepG2-TP53BP1-CLTA) | phenotypically active (HepG2-TUBA1B-RELA [3]) | phenotypically active (WPMY1-ACTB-RAB5A [4]) | phenotypically active (WPMY1-CANX-COX4) | phenotypically active (WPMY1-GM130-SQSTM1 [5]) | phenotypically active (WPMY1-TP53BP1-CLTA) | phenotypically active (WPMY1-TUBA1B-RELA) | lowest phenotypically active concentration (HepG2-TUBA1B-RELA [6]) [µM] | lowest phenotypically active concentration (HepG2-GM130-SQSTM1 [7]) [µM] | lowest phenotypically active concentration (WPMY1-ACTB-RAB5A [8]) [µM] |
| --- | --- | --- | --- | --- | --- | --- | --- | --- | --- | --- | --- | --- | --- | --- | --- | --- | --- | --- | --- |
| O=C1CCc2ccc(OCCCCN3CCN(c4cccc(Cl)c4Cl)CC3)cc2N1 [aripiprazole] | ≤ 0.3 | 0 (inactive) | 0 (inactive) | 0 (inactive) | 0 (inactive) | 0 (inactive) | 0 (inactive) | 0 (inactive) | 0 (inactive) | 0 (inactive) | 0 (inactive) | 0 (inactive) | 0 (inactive) | 1 (active) | 0 (inactive) | 0 (inactive) |  |  |  |
| c1ccc(-c2cnn3cc(-c4ccc(OCCN5CCOCC5)cc4)cnc23)cc1 |  | 0 (inactive) | 0 (inactive) | 0 (inactive) | 0 (inactive) | 0 (inactive) | 0 (inactive) | 0 (inactive) | 0 (inactive) | 0 (inactive) | 1 (active) | 0 (inactive) | 0 (inactive) | 0 (inactive) | 0 (inactive) | 0 (inactive) | 3 |  |  |
| NS(=O)(=O)C#Cc1ccccc1 [pifithrin-mu] | 9 | 0 (inactive) | 0 (inactive) | 0 (inactive) | 0 (inactive) | 0 (inactive) | 0 (inactive) | 0 (inactive) | 1 (active) | 0 (inactive) | 0 (inactive) | 0 (inactive) | 0 (inactive) | 1 (active) | 0 (inactive) | 1 (active) |  | 3 |  |
| O=S(=O)(NCCCCCCc1ccccc1)c1cccc2c(Cl)cccc12 |  | 0 (inactive) | 0 (inactive) | 0 (inactive) | 0 (inactive) | 0 (inactive) | 0 (inactive) | 0 (inactive) | 0 (inactive) | 0 (inactive) | 1 (active) | 1 (active) | 1 (active) | 0 (inactive) | 0 (inactive) | 0 (inactive) | ≤ 0.3 |  | ≤ 0.3 |
| COc1ccc(C[C@@H]2c3cc(OC)c(OC)cc3CC[N@+]2(C)CCC(=O)OCCCCCOC(=O)CC[N@@+]2(C)CCc3cc(OC)c(OC)cc3[C@H]2Cc2ccc(OC)c(OC)c2)cc1OC [Cisatracurium besylate] | 9 | 0 (inactive) | 0 (inactive) | 0 (inactive) | 0 (inactive) | 0 (inactive) | 0 (inactive) | 0 (inactive) | 1 (active) | 0 (inactive) | 0 (inactive) | 0 (inactive) | 0 (inactive) | 1 (active) | 0 (inactive) | 0 (inactive) |  | 9 |  |
| NC(=O)c1ccc(I)c([N+](=O)[O-])c1 |  | 0 (inactive) | 0 (inactive) | 0 (inactive) | 0 (inactive) | 0 (inactive) | 0 (inactive) | 0 (inactive) | 1 (active) | 0 (inactive) | 0 (inactive) | 0 (inactive) | 0 (inactive) | 0 (inactive) | 0 (inactive) | 0 (inactive) |  | 9 |  |
| Oc1cc(O)cc(/C=C/c2ccc(O)c(O)c2)c1 [Piceatannol] | 3 | 0 (inactive) | 0 (inactive) | 0 (inactive) | 0 (inactive) | 0 (inactive) | 0 (inactive) | 0 (inactive) | 0 (inactive) | 0 (inactive) | 0 (inactive) | 1 (active) | 0 (inactive) | 1 (active) | 0 (inactive) | 1 (active) |  |  | 9 |
| COC(=O)C1=C(C)NC(C)=C(C(=O)OC)C1c1ccccc1[N+](=O)[O-] [nifedipine] | 9 | 0 (inactive) | 0 (inactive) | 0 (inactive) | 0 (inactive) | 0 (inactive) | 0 (inactive) | 0 (inactive) | 0 (inactive) | 0 (inactive) | 0 (inactive) | 0 (inactive) | 0 (inactive) | 1 (active) | 0 (inactive) | 0 (inactive) |  |  |  |
| CN(C)CCOC(c1ccccc1)c1ccccc1 [diphenhydramine] | 9 | 0 (inactive) | 0 (inactive) | 0 (inactive) | 0 (inactive) | 0 (inactive) | 0 (inactive) | 0 (inactive) | 0 (inactive) | 0 (inactive) | 0 (inactive) | 1 (active) | 1 (active) | 1 (active) | 1 (active) | 1 (active) |  |  | 9 |
| CCOc1ccc2nc(S(N)(=O)=O)sc2c1 [ethoxzolamide] |  | 0 (inactive) | 0 (inactive) | 0 (inactive) | 0 (inactive) | 0 (inactive) | 0 (inactive) | 0 (inactive) | 1 (active) | 0 (inactive) | 0 (inactive) | 0 (inactive) | 0 (inactive) | 0 (inactive) | 0 (inactive) | 0 (inactive) |  | 9 |  |
| CC1(C)CC(=O)c2c(S(C)(=O)=O)sc(Cl)c2C1 | 3 | 0 (inactive) | 0 (inactive) | 0 (inactive) | 0 (inactive) | 0 (inactive) | 0 (inactive) | 0 (inactive) | 1 (active) | 0 (inactive) | 0 (inactive) | 0 (inactive) | 0 (inactive) | 1 (active) | 0 (inactive) | 0 (inactive) |  | 1 |  |
